Only a selection was taken, and hits are over-represented in it overall.
ST2 inh: inhibitors of human ST2 (IL1RL1) binding to IL-33, primary screen, biochemical, AlphaLISA; inhibition, % for hits at 17 µM; 78,000 compounds, 2.3% hits; AlphaLISA ST2-Fc/biotin-IL-33 interaction, 1 h; Interleukin-1 receptor-like 1 (Homo sapiens), Q01638; in the data active means inhibition above about 30%
Target sequence (Q01638 whole entry, looked up): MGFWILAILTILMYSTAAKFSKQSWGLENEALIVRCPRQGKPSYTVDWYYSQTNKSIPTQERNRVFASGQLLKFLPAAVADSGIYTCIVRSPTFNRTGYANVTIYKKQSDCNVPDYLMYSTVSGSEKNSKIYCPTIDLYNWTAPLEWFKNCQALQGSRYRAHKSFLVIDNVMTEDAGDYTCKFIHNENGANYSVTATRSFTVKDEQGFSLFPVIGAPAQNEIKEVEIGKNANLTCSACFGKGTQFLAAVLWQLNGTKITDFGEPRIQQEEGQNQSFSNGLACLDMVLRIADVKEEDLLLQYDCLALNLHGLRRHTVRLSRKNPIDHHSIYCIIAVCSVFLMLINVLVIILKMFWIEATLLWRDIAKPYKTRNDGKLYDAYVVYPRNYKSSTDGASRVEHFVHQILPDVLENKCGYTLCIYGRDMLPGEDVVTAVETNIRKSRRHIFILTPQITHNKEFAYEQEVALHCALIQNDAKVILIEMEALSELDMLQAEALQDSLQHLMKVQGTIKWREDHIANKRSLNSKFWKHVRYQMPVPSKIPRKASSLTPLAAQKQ
* hit, by the source's call; i = inactive.

SMILES	ST2 inh
Cc1cc(C)nc(N=C(N)Nc2ccccc2C(F)(F)F)n1	i
CCn1nc(C)c(NC(=O)CN2CCCC2c2cc(C(C)C)on2)c1C (stereo not drawn)	i
CCOC(=O)N1CCN(C(=O)c2ccc(N3CCC(NCCc4ccncc4)CC3)cc2)CC1	i
COc1cc(/C=C2/C(=O)N(c3ccccc3)N=C2C)ccc1OCCOCCOc1ccccc1	45%*
CC1=C(C(=O)OC2CCCCC2)C(c2ccc(C)cc2)n2nnnc2N1 (stereo not drawn)	i
COc1cc(C2C(C#N)=C(N)Oc3n[nH]c(C(C)(C)C)c32)ccc1O (stereo not drawn)	i
CCOc1ccc(NC2=CC(=NS(=O)(=O)c3ccc(F)cc3)c3ccccc3C2=O)cc1	95%*
COc1cc2c(cc1OC)CN(C/C=C/c1ccccc1)CC2	i
O=C1/C(=C/c2ccccc2O)N=C2CCCCCN12	39%*
Cc1cccc(NS(=O)(=O)c2ccc(Br)s2)c1	i
N#CC(c1ccccc1)C(C#N)c1ccccc1 (stereo not drawn)	i
CC(C)c1cc(N2CCCC3(CC2)CNC(=O)O3)nc(C(F)(F)F)n1 (stereo not drawn)	i
O=C(c1ccc(NCc2cccnc2)nc1)N1CCCC(c2ccccc2)CC1 (stereo not drawn)	i
Cc1ccc(Oc2ccc(C(F)(F)F)cc2NC(=O)c2cccnc2)cc1	i
CN1C[C@@H](NC(=O)Nc2ccc(Cl)cc2)C[C@H]1c1nc(-c2ccccc2)no1	i
CC1CCN(c2nc3c(c(=O)n(C)c(=O)n3C)n2Cc2ccccc2Cl)CC1	i
Cc1ccc2cc3cc(C(=O)NC(C)C)sc3nc2c1	i
Cc1nc2c(C(=O)NCc3cccnc3Oc3ccccc3)cccc2[nH]1	i
Cc1ccc(C(=O)Nc2cccc(NC(=O)c3ccco3)c2)c(Cl)c1	i
CC(=O)N1/C(=C/c2ccc(N(C)C)cc2)C(=O)c2ccccc21	66%*
Cc1cc(Nc2ccc(O)cc2)c2cc(Cl)ccc2n1	i
Cc1ccc2nc(SCC(=O)Nc3ccc(N4CCOCC4)c(Cl)c3)[nH]c2c1	i
Fc1ccccc1Cc1noc(CN2CCC(Oc3ccccc3F)CC2)n1	i
CN(Cc1ccco1)C(=O)CN1C(=O)/C(=C\c2ccc(C(F)(F)F)cc2)Sc2ccccc21	31%*
Cc1ccc(NC(=O)CNCc2scnc2-c2ccccc2)c(C)c1	i
SMILES	ST2 inh
CCc1noc(C)c1C(=O)N1CCCC(CCC(=O)NCc2ccccc2Cl)C1 (stereo not drawn)	i
COc1cc(-c2ccc(NC(=O)c3ccco3)c(OC)c2)ccc1NC(=O)c1ccco1	31%*
Cc1ccc(N2C(=O)C3C(c4ccccc4F)NC(Cc4ccccc4)(C(=O)O)C3C2=O)cc1 (stereo not drawn)	i
O=C(CN1C(=O)/C(=C/c2ccccc2F)Sc2ccccc21)N1CCCCC1	39%*
C=CC[C@@H]1CC=C[C@@H](C)N1C(=O)Cn1cc(C)c(=O)[nH]c1=O	i
NC(=O)c1ccc[n+](CC(=O)c2ccc(Cl)cc2)c1	i
CN(Cc1cn(C)nc1-c1ccc2c(c1)OCCO2)Cc1cccc2ncccc12	i
CC1(O)c2ccccc2C(=O)N1Cc1ccccc1 (stereo not drawn)	i
CN(C)CC1(O)CCCN(C(=O)c2cccc(-n3cccn3)c2)CC1 (stereo not drawn)	i
Cc1ccc(C)c(-c2csc(Nc3ncccn3)n2)c1	i
CC(=O)Nc1ccccc1NC(=O)Cc1ccc([N+](=O)[O-])cc1	i
N#C/C(=C\c1ccc(Cl)cc1)c1nc(C2CC2)cs1	66%*
COc1ccc(CC(=O)N2CC[C@@H](CC(=O)O)[C@@H](CC3=NCCc4ccccc43)C2)cc1	i
COc1ccc(S(=O)(=O)Nc2ccc3n(c2=O)C[C@H]2C[C@@H]3CN(C(=O)Cc3cccs3)C2)cc1	i
Cc1ccc2sc(-c3ccc(NC(=O)c4ccco4)cc3)nc2c1	i
Nc1ccc(-c2nc3ccccc3[nH]2)cc1	i
O=C(NCCCc1ccccc1)C1CC12CCN(C(=O)c1cccc(-c3ccccc3F)c1)CC2 (stereo not drawn)	i
Cc1cc(N(C)C)nc(Nc2ccc(NC(=O)c3ccccc3C)cc2)n1	31%*
Cc1nc2c(sc3nc4c(cc32)COC(C)(C)C4)c(=O)n1CCc1ccccc1	i
COc1ccc2cc3cc(C(=O)N4CCN(c5cccc(Cl)c5)CC4)oc3nc2c1	i
Nc1ncnc(Oc2ccc3sc(=O)oc3c2)c1[N+](=O)[O-]	i
COc1ccc(-n2nc3c(c2NC(=O)c2cc(OC)cc(OC)c2)CSC3)cc1	i
CC1CCC(C(=O)NC(Cc2c[nH]c3ccccc23)C(=O)NCc2ccco2)CC1 (stereo not drawn)	i
CCc1ccc(S(=O)(=O)NCC(=O)O)cc1	i
CCCCn1cnc2c(cnn2-c2ccc(Cl)cc2)c1=O	30%*
SMILES	ST2 inh
O=C(NC(Nc1ccc(C(F)(F)F)cc1Cl)C(Cl)(Cl)Cl)c1cccnc1 (stereo not drawn)	63%*
Cc1cc(OC(C)C)nc(-c2ccccc2O)n1	i
O=C(NC[C@H]1O[C@@H](CO)[C@@H](O)[C@H]1N1CCN(c2ccccc2)CC1)c1cccc(F)c1	92%*
CCN(Cc1nc(COC)no1)C(=O)CC1=CCCCC1	i
O=C(NC1CCCCC1)c1ccc(Cl)cc1	i
CC(C)N1CCC(NCc2cccnc2N(C)Cc2ccccc2)CC1	i
CC1CCc2c(sc3ncn4ncnc4c23)C1 (stereo not drawn)	i
CN1CCN([C@@H]2[C@H](O)[C@H](CO)O[C@@H]2CNC(=O)Nc2cccc(Cl)c2)CC1	i
COc1ccc(NC(=O)c2cc3c(=O)oc4ccccc4c3s2)cc1Cl	i
COc1ccc(C(=O)Nc2cc(C)ccc2OCc2cc(=O)n3oc(C)cc3n2)cc1	i
Cc1cc(N(C)C)nc(Nc2ccc(NC(=O)CCC3CCCC3)cc2)n1	i
CCN(CCn1c(=O)oc2ccccc21)CC1CCOCC1	i
COc1ccc(C2=NN(C(=O)c3cccs3)C(c3ccccc3Cl)C2)cc1 (stereo not drawn)	i
O=C(O)c1cc([N+](=O)[O-])c(C(=O)O)cc1Oc1ccc(Cl)cc1	i
CCC(C)c1ccc(OCCCCN2CCN(C)CC2)cc1 (stereo not drawn)	39%*
COc1ccc(-c2nnc3n2N=C(c2ccc(Br)s2)CS3)cc1	i
CCOc1ccc(NC(=O)NCCc2nc3cccnc3n2Cc2ccc(C)cc2)cc1	i
COc1cccc(Cn2c(CNC(=O)c3ccccc3Br)nc3cccnc32)c1	i
COc1ccccc1CCc1nnc(CCC(=O)N2CCCC2c2ccc(F)cc2)o1 (stereo not drawn)	i
CC(=O)Oc1ccc([C@H]2C(C#N)=C(N)OC3=C2C(=O)CC(C)(C)C3)cc1	i
COc1ccc(Cl)cc1NC(=O)c1cc(-c2ccco2)on1	i
CCn1cnc2sc(C(=O)Oc3ccc(F)cc3)c(C)c2c1=O	i
Cc1cccc(NC(=O)Cc2ccc(F)cc2)n1	i
COc1cc(C2OCC3C(C)C=C(C)C2C3C)ccc1OCc1ccc(C(=O)O)cc1 (stereo not drawn)	i
O=C(c1cc2cc(Br)ccc2oc1=O)N1CCCCC1	i
Cc1ccc(C2=C/C(=C\c3cccs3)C(=O)O2)cc1C	68%*
CCOC(=O)c1sc(=NC(=O)c2ccc(OCC)cc2)n(C)c1C	i
O=C1CSC(c2ccccc2)N1c1cccc(F)c1 (stereo not drawn)	i
c1ccc(-c2nc[nH]c2-c2cccn2-c2cccnc2)cc1	i
Cc1c(N=Cc2cc([N+](=O)[O-])c(Cl)cc2Cl)c(=O)n(-c2ccccc2)n1C	i
